Assay outcomes (PubChem BioAssay)
Most compounds without a hit are left out; they make up all but 18% or so of the library.
TDP1 cell CPT: qHTS for Inhibitors of human tyrosyl-DNA phosphodiesterase 1 (TDP1): qHTS in cells in presence of CPT; chicken DT40 Tdp1-/-;hTDP1 cells + 20 nM CPT, ATP luminescence, 48 h; Potency, µM (highest dose often 46.2 µM), for the others: at the top dose activity change, negative = growth inhibition, actives largely listed as inhibitors; actives 12% (n = 420,000); note: potency is the fitted concentration of half-maximal effect; nearly all actives have a fitted effect of over 55% in size
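Chicken DT40 Tdp1-/- cells stably complemented with human TDP1 were seeded at 400 cells/well in medium containing 20 nM camptothecin, exposed to pin-transferred compounds, and grown at 37 °C for at least 48 hr. Viability was read as ATP luminescence.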
LDHA inh: qHTS assay for inhibitors of human lactate dehydrogenase; AID 1347041, 2019; activity change, % (values are at about 110 or 230 µM); purified LDHA, NADH/diaphorase-resazurin fluorescence; active compounds read low; actives 0.15% (n = 480,000); in the data active = activity change below about -30%; inconclusive = mostly about -25% to -30%;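 note: plate controls were DMSO wells for no effect and wells without enzyme for full effect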
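Human LDH5 at 2 nM final in Tris HCl pH 7.4 with 0.06 mM NADH and 0.2 mM pyruvate, reacted 5 minutes at room temperature. Remaining NADH coupled via diaphorase/resazurin; resorufin fluorescence read at 0 and 20 minutes, normalized to enzyme-free and DMSO wells.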
IL1B secr inh: qHTS for Inhibitors of Inflammasome Signaling: IL-1-beta AlphaLISA Primary Screen; THP-1 LPS/ATP IL-1B secretion, AlphaLISA, 16 h; active compounds read low; activity change, % at 57.5 µM; actives 4.7% (n = 360,000); in the data active = activity change below about -50%; inconclusive = mostly about -30% to -49%
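Secreted IL-1B measured by AlphaLISA bead assay after 16 h compound exposure of THP-1 cells; compounds (final up to 57.5 uM) added 1 h before LPS (250 ng/mL) and ATP (1.25 mM) stimulation; lower signal means less secretion.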
VP16 counter: VP16 counterscreen qHTS for inhibitors of ROR gamma transcriptional activity | actives 3.5% (n = 310,000) | Potency, µM (series often up to 53.6 µM), for inactives: top-dose activity, negative = inhibition, actives largely listed as inhibitors | Drosophila S2 Gal4-VP16 UAS-luciferase, luminescence, 20 h | AID 2546, 2010;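 note: Gal4-VP16 expression switched on by copper sulfate through the metallothionein promoter; potency is the fitted concentration of half-maximal effect; nearly all actives have a fitted effect of over 50% in size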
DT40 TDP1 no CPT: qHTS for Inhibitors of human tyrosyl-DNA phosphodiesterase 1 (TDP1): qHTS in cells in absence of CPT; Potency, µM (top dose mostly 46.2 µM), for the others: at the top dose activity change, negative = growth inhibition, usual class: inhibitors; DT40 Tdp1-/- hTDP1 cells, no CPT, ATP luminescence, 48 h; actives 15% (n = 420,000); note: potency is the fitted concentration of half-maximal effect; nearly all actives have a fitted effect of over 55% in size
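Readout: luminescence from CellTiter-Glo after 30 min in the dark at RT. Cells: DT40 Tdp1-/- with stable hTDP1, 400/well. Exposure: compounds alone, ≥48 hr, 37 °C.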
RORgamma inh: qHTS for inhibitors of ROR gamma transcriptional activity; Nuclear receptor ROR-gamma (Mus musculus), P51450; Drosophila S2 Gal4-RORgamma UAS-luciferase reporter, 20 h; Potency, µM (titrated, usually from 53.6 µM), inactives show top-dose activity change, negative = inhibition, usual class: inhibitors; actives 5.4% (n = 310,000); AID 2551, 2010; note: potency is the fitted concentration of half-maximal effect; nearly all actives have a fitted effect of over 60% in size
Target sequence (P51450 whole entry, looked up, the tested form may be a part): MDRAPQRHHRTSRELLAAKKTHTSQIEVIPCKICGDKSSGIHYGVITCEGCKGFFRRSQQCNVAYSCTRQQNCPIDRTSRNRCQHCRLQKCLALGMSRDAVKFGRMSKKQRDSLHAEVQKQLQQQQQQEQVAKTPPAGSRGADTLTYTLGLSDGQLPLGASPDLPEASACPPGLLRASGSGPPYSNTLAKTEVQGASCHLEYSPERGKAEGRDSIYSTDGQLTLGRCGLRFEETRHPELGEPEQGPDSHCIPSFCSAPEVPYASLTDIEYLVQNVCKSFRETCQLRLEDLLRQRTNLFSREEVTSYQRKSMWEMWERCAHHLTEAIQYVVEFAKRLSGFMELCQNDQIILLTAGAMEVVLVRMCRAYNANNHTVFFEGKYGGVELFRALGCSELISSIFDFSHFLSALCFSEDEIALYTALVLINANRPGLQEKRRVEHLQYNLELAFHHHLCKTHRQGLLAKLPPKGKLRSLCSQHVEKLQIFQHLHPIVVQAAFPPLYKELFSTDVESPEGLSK
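Stable Schneider cell line, Gal4 DNA-binding domain fused to ROR gamma, UAS-luciferase. Cmpd 1 hr RT → CuSO4 700 uM final → 20 hr RT → luciferase reagent 10 min → luminescence.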
Numbers without * were called inactive; i = inactive; ? = inconclusive; . = no result shown; [ ] = dose if it differs, or a comment. Unless noted, calls come from the whole dose curve; as a rule, active = well fitted curve in the direction sought with a large enough effect; inconclusive = small, poorly fitted or top-dose-only effect, or another doubt; inactive = no such curve, though single readings can be large; an effect the other way counts as inactive or inconclusive. Unless noted, % is set by controls: 0 for no effect and ±100 for the full control effect.

SMILES	TDP1 cell CPT	LDHA inh	IL1B secr inh	VP16 counter	DT40 TDP1 no CPT	RORgamma inh
C=CCNC(=O)NC(=O)CN1CCCCC1	.	5.1	.	.	.	.
CC(=O)c1cccc(NC(=O)c2ccc(CN3CCc4ccccc4C3)cc2)c1	-27.3%	-2.1	-13.6	?	-20.3%	15.9%
CCN(C(=O)C1CCCN(c2ncnc3c2nc2n3CCCCC2)C1)c1cccc(Cl)c1 (stereo not given)	20.6µM*	-1.5	-1.6	4.6%	10.3µM*	?
O=C(OCn1nnc2ccccc2c1=O)c1ccc(S(=O)(=O)N2CCCc3ccccc32)cc1	.	-4.0	.	.	.	.
Cc1cc2nc(NCCCO)n(CC(=O)c3cc(C(C)(C)C)c(O)c(C(C)(C)C)c3)c2cc1C	16.4µM*	7.5	-50.6*	.	23.1µM*	.
Nc1nonc1C(=O)N/N=C/c1cc(Br)ccc1O	0.92µM*	1.4	187.5	-0.4%	1.46µM*	-2.2%
Nc1ncc2c(n1)-c1cc(Cl)ccc1SC2	-3.2%	3.6	-18.4	-9.5%	-11.2%	3.9%
CC(=O)Nc1ccc(Nc2nc(-c3ccc(NC(C)=O)cc3)cs2)cc1	.	-0.3	.	.	.	.
CCN1CCc2c(sc(NC(=O)c3ccc(S(=O)(=O)N4CCOCC4)cc3)c2C(N)=O)C1	?	2.8	?	-1.1%	?	4.6%
CCCc1nnc(NC(=O)c2cc(=O)c3cc(C)cc(C)c3o2)s1	.	5.3	.	.	.	.
O=C(N/N=C/c1cc(Br)cs1)c1cccc(Br)c1	.	9.0	.	.	.	.
O=C(NC1CC1)c1ccc(CN(C2CC2)S(=O)(=O)c2ccc3c(c2)CCCC3)cc1	.	-2.1	.	.	.	.
CCc1ccc(S(=O)(=O)c2cn(C)c3cc(N4CCCCC4C)c(F)cc3c2=O)cc1 (stereo not given)	?	-6.8	.	.	14.6µM*	.
Cc1ccc(-c2nc(S(=O)(=O)c3ccccc3)c(N(C)C)o2)cc1	.	2.4	.	.	.	.
O=C1CCCc2ccc3ccccc3c21	16.8%	-1.1	-13.0	.	-18.3%	.
Cc1ccc(NC(=O)C2CCCN(c3ncnc4c3nc3n4CCCCC3)C2)nc1 (stereo not given)	13µM*	0.8	24.7	-10.2%	8.2µM*	15.3%
Cc1ccccc1NC(=O)CC1SC(=Nc2ccc(O)cc2)NC1=O (stereo not given)	-19.1%	-0.7	-2.5	-0.7%	-9.3%	25.7%
COc1ccc(S(=O)(=O)N2CCSC2c2cc(OC)ccc2OC)cc1 (stereo not given)	.	-4.1	.	.	.	.
Cc1ccccc1C(=O)N/N=C/c1sccc1C	.	3.2	.	.	.	.
Cn1cc(/C=C/C(=O)c2ccccc2)c2ccccc21	-22.8%	1.2	-3.8	-5.0%	?	?
COc1ccc2nc(/C=N/NC(=O)CCCCCNC(=O)OC(C)(C)C)ccc2c1	20.6µM*	4.7	-4.7	-18.1%	18.4µM*	-24.2%
CCN(CC)c1ncnc2c1ncn2[C@H]1CN(Cc2ccc(Cl)cc2)C[C@@H](CO)O1	29.1µM*	-7.7	-2.4	.	16.4µM*	.
CN=c1scc(-c2[nH]c(C)c(C(=O)OC)c2C)n1C	.	-0.1	.	.	.	.
O=C(N/N=C1/CC2C=CCC12)c1ccc(Cl)cc1 (stereo not given)	.	6.1	.	.	.	.
Cc1ccccc1Cn1c(SCc2ccc(C(=O)NC(C)c3ccccc3)cc2)nc2ccncc21 (stereo not given)	9.2µM*	-1.3	.	.	16.4µM*	.
SMILES	TDP1 cell CPT	LDHA inh	IL1B secr inh	VP16 counter	DT40 TDP1 no CPT	RORgamma inh
Cc1cccc(Cn2c(SCc3ccc(C(=O)NCc4cccs4)cc3)nc3cccnc32)c1	?	-10.0	.	.	14.6µM*	.
CSc1ccc(NC(=O)c2n[nH]c(=O)c3ccccc23)cc1	.	-4.9	.	.	.	.
COCCOc1ccc(C(=O)/C=C/c2cc(OC)c(OC)c(OC)c2)cc1	.	5.5	.	.	.	.
CCOc1cc(NC(=O)C2CC2)c(OCC)cc1NC(=O)c1ccccc1OCC	?	-12.4	?	-9.2%	?	9.9%
Nc1nc(NCc2cccc(Cl)c2)c2[nH]cnc2n1	?	1.2	.	.	?	.
S=C(N/N=C/c1cccs1)NC1CC2CCC1C2 (stereo not given)	-27.5%	-3.4	.	3.16µM*	?	0.794µM*
CC1(C)Cc2c(c(-c3ccco3)nc3sc4c(NCC5CCCO5)ncnc4c23)CO1 (stereo not given)	18.4µM*	-0.1	-5.5	-19.2%	20.6µM*	-9.1%
CCN(Cc1ccc(Cl)s1)C(=O)c1[nH]c2c(c1C)C(=O)CC(C)(C)C2	.	-10.5	.	.	.	.
Nc1ccc(SC(F)(F)F)cc1C(=O)c1ccccc1	?	5.5	-102.7*	-19.3%	?	17.9%
CCc1ccccc1NC(=O)c1cc(S(=O)(=O)NCCc2ccc(OC)c(OC)c2)ccc1F	20.6µM*	2.9	.	.	16.4µM*	.
CCCc1ccc(C(C)NC(=S)NC2CCCCC2)cc1 (stereo not given)	?	0.6	0.0	3.55µM*	?	2.51µM*
CCOc1ccccc1C(=O)NC(C)c1ccc2c(c1)OCO2 (stereo not given)	18.4µM*	-3.7	17.2	-4.4%	?	-9.9%
CC(=O)N1CCN(S(=O)(=O)c2cccc(C(=O)OCc3cccc(F)c3)c2)CC1	?	-3.0	25.6	.	23.1µM*	.
C=C1[C@@H](O)[C@H](CC(C)C)N(Cc2ccccc2Br)S1(=O)=O	5.01µM*	-1.5	?	.	18.4µM*	.
COc1ccc(OC)c(CNC(=O)N2CCc3sccc3C2)c1	.	-1.1	.	.	.	.
CCN(C[C@H]1N[C@@](Cc2ccccc2)(C(=O)OC)[C@H]2C(=O)N(C)C(=O)[C@@H]12)S(=O)(=O)c1ccc(C(C)(C)C)cc1	?	0.3	10.6	.	18.4µM*	.
COc1cc2ncnc(NCc3ccccc3)c2cc1OC	?	3.5	?	-10.4%	?	-37.6%
COc1ccc(C(=O)NCc2ccc3c(c2)OCO3)cc1S(=O)(=O)N(C)Cc1ccccc1	-8.0%	-7.5	-12.8	-19.8%	?	14.8%
O=c1[nH]c(SCc2ccccc2)nc2nc[nH]c12	.	-11.7	.	.	.	.
O=C(C1CC1)N(Cc1ccc2c(c1)CN(S(=O)(=O)c1cc(F)ccc1F)CCO2)c1ccccc1	.	10.1	.	.	.	.
COC(=O)c1c[nH]c2c1-c1cc(C(=O)OCc3ccccc3)n(S(=O)(=O)c3ccc(C)cc3)c1C(=O)C2=O	0.581µM*	32.2	-17.3	.	0.581µM*	.
COc1ccc(Cl)cc1NC(=O)Cn1nc(C(F)(F)F)c2c1CCCC2	?	1.8	.	.	?	.
COCCCn1c(SCCc2ccccc2)nc2cc(OC)c(OC)cc2c1=N	16.4µM*	-1.5	-17.2	8.8%	13µM*	3.5%
